Nine compounds from PubChem BioAssay (Tox21) can be followed below.

Inconclusive results are not listed. Values without a mark were called inactive. Activity calls are given as the source filed them. Unless noted, the call rests on the fitted dose curve; in most records, active means well fitted curve in the direction sought with a large enough effect in the repeat runs; inconclusive means weak or mixed curves; inactive means no such curve, though single readings can be large; an effect the other way counts as inactive or inconclusive.

Test [1] in a line: qHTS assay to identify small molecule antagonists of the thyroid receptor (TR) signaling pathway - cell viability counter screen (AID 743064). Further: nearly all actives have a fitted effect of over 50% in size. Further: potency means the concentration at half of the fitted maximal effect. The procedure, abridged:
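Plate GH3.TRE-Luc cells; incubate 4 h at 37 °C; add compound, then T3 to 1 nM final; incubate 23.5 h; add CellTiter-Fluor; incubate 30 min at 37 °C, 5% CO2; read fluorescence.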
Background: qHTS replaces the single test concentration by a dilution series.

A short description of test [2]: qHTS assay to identify small molecule antagonists of the thyroid receptor (TR) signaling pathway (AID 743065). Further: nearly all actives have a fitted effect of over 55% in size. Further: potency means the concentration at half of the fitted maximal effect. In short, it runs like this:
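GH3.TRE-Luc rat pituitary cells (two TREs driving luciferase) were dosed with compound, then stimulated with 1 nM T3 (final) for 23.5 h at 37 C. ONE-Glo luminescence was the read-out, with CellTiter-Fluor fluorescence as the cytotoxicity counter-screen.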

Test [3] concerns thyroid hormone receptor (rat, GH3 cells). The test can be described thus: qHTS assay to identify small molecule agonists of the thyroid receptor (TR) signaling pathway (AID 743066; calls by dose curve).
In test [4] the target is Estrogen receptor (Homo sapiens) (UniProt P03372). As to the kind of experiment: qHTS assay to identify small molecule antagonists of the estrogen receptor alpha (ER-alpha) signaling pathway (AID 743069; active means well fitted curve in the direction sought with a large enough effect in the signal ratio in the repeat runs, not every such curve was filed as active; the % refers to the signal ratio). The procedure, abridged: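 In this cell-based reporter format, GripTite HEK293 cells harbouring ER-alpha-UAS-bla were grown overnight with 2% charcoal-stripped FBS, dosed with DMSO-dissolved compounds, then challenged with 17beta-estradiol. After 18 hr at 37C, beta-lactamase activity was detected by FRET fluorescence.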
Estrogen receptor (Homo sapiens), sequence (P03372 whole entry, looked up): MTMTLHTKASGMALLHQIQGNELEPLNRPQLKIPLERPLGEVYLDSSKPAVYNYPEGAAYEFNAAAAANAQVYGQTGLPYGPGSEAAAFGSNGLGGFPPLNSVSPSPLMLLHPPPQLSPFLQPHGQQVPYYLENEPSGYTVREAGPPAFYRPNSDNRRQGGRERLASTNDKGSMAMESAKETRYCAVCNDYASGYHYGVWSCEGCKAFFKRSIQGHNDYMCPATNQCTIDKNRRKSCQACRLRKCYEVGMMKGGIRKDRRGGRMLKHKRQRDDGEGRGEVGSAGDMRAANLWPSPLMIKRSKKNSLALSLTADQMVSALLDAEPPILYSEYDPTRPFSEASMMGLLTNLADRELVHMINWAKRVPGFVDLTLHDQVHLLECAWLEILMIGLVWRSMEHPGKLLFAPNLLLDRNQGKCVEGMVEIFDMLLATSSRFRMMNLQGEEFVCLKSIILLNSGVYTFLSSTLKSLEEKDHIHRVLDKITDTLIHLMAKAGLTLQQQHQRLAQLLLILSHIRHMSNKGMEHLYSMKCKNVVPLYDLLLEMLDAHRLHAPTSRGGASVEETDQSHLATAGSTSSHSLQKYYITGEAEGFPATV

Test [5] in a line: qHTS assay to identify small molecule antagonists of the estrogen receptor alpha (ER-alpha) signaling pathway - cell viability counter screen (AID 743074; calls by dose curve; further: nearly all actives have a fitted effect of over 45% in size).
Test [6] addresses Estrogen receptor (Homo sapiens) (UniProt P03372). As to the kind of experiment: qHTS assay to identify small molecule agonists of the estrogen receptor alpha (ER-alpha) signaling pathway (AID 743075; calls by dose curve).
Test [7] is described as follows: qHTS assay to identify small molecule antagonists of the estrogen receptor alpha (ER-alpha) signaling pathway using the BG1 cell line (AID 743080; calls by dose curve;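 further: BG1 cells stimulated with 17beta-estradiol alongside compound; series mostly up to about 70 µM; nearly all actives have a fitted effect of over 25% in size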). In short, it runs like this: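 Quantitative HTS on the Tox21 10K library: BG1 cells with endogenous ER-alpha and ERE-luciferase reporter, 17beta-estradiol stimulation, 21.5 h compound exposure, luminescence endpoint with parallel fluorescence cytotoxicity counter-read.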

A short description of test [8]: qHTS assay to identify small molecule antagonists of the estrogen receptor alpha (ER-alpha) signaling pathway using the BG1 cell line - cell viability counter screen (AID 743081).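 Further: compound given together with 17beta-estradiol as the ER stimulus; series mostly up to about 70 µM; nearly all actives have a fitted effect of over 45% in size.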
Test [9] concerns the target Aromatase (Homo sapiens) (UniProt P11511). As to the kind of experiment: qHTS assay to identify aromatase inhibitors (AID 743083). Further: series mostly up to about 70 µM; nearly all actives have a fitted effect of over 55% in size.
A short description of test [10]: qHTS assay to identify aromatase inhibitors - cell viability counter screen (AID 743084).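 Further: cells stimulated with testosterone during compound exposure; nearly all actives have a fitted effect of over 55% in size.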
Test [11] concerns the target Aryl hydrocarbon receptor (Homo sapiens) (UniProt P35869). The test can be described thus: qHTS assay to identify small molecule that activate the aryl hydrocarbon receptor (AhR) signaling pathway (AID 743085). Further: nearly all actives have a fitted effect of over 15% in size. Further: potency means the concentration at half of the fitted maximal effect.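 On activation: HG2L7.5c1 human HepG2 liver cells with stably integrated DRE-driven firefly reporter; series mostly up to about 70 µM.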 The procedure, abridged:
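Steps: seed HepG2-AhR-luc cells; allow 5 h at 37C; pin-transfer test compound or vehicle; incubate 24 h at 37C; add viability dye (30 min, 37C) and read fluorescence; add luciferase substrate (30 min, RT) and read luminescence.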

The nature of test [12]: qHTS assay to identify small molecule that activate the aryl hydrocarbon receptor (AhR) signaling pathway - cell viability counter screen (AID 743086).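 Further: HepG2 liver cells carrying the AhR DRE luciferase reporter; series mostly up to about 70 µM; nearly all actives have a fitted effect of over 45% in size.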 The procedure, abridged:
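HepG2-AhR-luc (HG2L7.5c1) cells, 4000/well, treated 24 h at 37 C with compound; viability measured as CellTiter-Fluor fluorescence after 30 min in the same wells as the luciferase read.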

Test [13] addresses Peroxisome proliferator-activated receptor gamma (Homo sapiens) (UniProt P37231). As to the kind of experiment: qHTS assay to identify small molecule agonists of the peroxisome proliferator-activated receptor gamma (PPARg) signaling pathway (AID 743094; active means well fitted activation curve with a large enough effect in the signal ratio in the repeat runs, not every such curve was filed as active; the % refers to the signal ratio). The procedure, abridged: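 Agonist activity was taken from a beta-lactamase reporter (FRET substrate, 1 h at room temperature) in HEK293H cells carrying a PPARg UAS-bla construct. Compounds in DMSO were incubated 17 h at 37C after a 5 h cell pre-incubation.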

Test [14] shares this target. The test can be described thus: qHTS assay to identify small molecule antagonists of the peroxisome proliferator-activated receptor gamma (PPARg) signaling pathway (AID 743191; calls by dose curve; further: series mostly up to about 63 µM; nearly all actives have a fitted effect of over 30% in size). In short, it runs like this:
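GeneBLAzer PPARg UAS-bla HEK293H cells, 5 h post-plating, exposed to compounds 17 h at 37C. LiveBLAzer B/G FRET substrate added for 1 h at room temperature; beta-lactamase reporter read by fluorescence intensity.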

Test [15] can be described thus: qHTS assay to identify small molecule antagonists of the peroxisome proliferator-activated receptor gamma (PPARg) signaling pathway - cell viability counter screen (AID 743194). Further: nearly all actives have a fitted effect of over 55% in size. The procedure, abridged:
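Cytotoxicity counter screen in PPARg-bla HEK293H cells, same wells as reporter assay. Compounds plus 50 nM rosiglitazone (final) for 17 h at 37 C, then viability read by CellTiter-Glo luminescence.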

Test [16] is described as follows: qHTS assay for small molecule agonists of the antioxidant response element (ARE) signaling pathway (AID 743202; active means well fitted activation curve with a large enough effect in the signal ratio in the repeat runs, not every such curve was filed as active; the % refers to the signal ratio). The procedure, abridged:
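HepG2 ARE-bla cells; 16 h treatment at 37 C; FRET-based beta-lactamase fluorescence read after 2 h substrate incubation at room temperature.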

Test [17] in a line: qHTS assay for small molecule agonists of the antioxidant response element (ARE) signaling pathway - cell viability counter screen (AID 743203; calls by dose curve; further: nearly all actives have a fitted effect of over 55% in size). In short, it runs like this: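 Viability counter screen: CellTiter-Glo luminescence, read after 30 min at room temperature, in ARE-bla HepG2 wells. Compound exposure lasted 16 h at 37C/5% CO2, following a 5 h pre-incubation of the cells after plating.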

The nature of test [18]: qHTS assay for small molecule activators of the heat shock response signaling pathway - cell viability counter screen (AID 743209). Further: nearly all actives have a fitted effect of over 50% in size. In short, it runs like this: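 Cytotoxicity counter screen run in the same wells as the heat-shock bla reporter assay: HeLa HSE-bla cells, 5 h compound exposure at 37 C, viability read by CellTiter-Glo luminescence.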
The nature of test [19]: qHTS assay for small molecule activators of the heat shock response signaling pathway (AID 743210; active means well fitted activation curve with a large enough effect in the signal ratio in the repeat runs, with a control signal flat, not every such curve was filed as active; the % refers to the signal ratio;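 further: HeLa cells with beta-lactamase reporter driven by heat shock elements; series mostly up to about 63 µM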). In short, it runs like this: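 Following overnight attachment, HSE-bla HeLa cells received test compounds for 5 h at 37 C; beta-lactamase activity was then detected via FRET substrate fluorescence.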

Aryl hydrocarbon receptor (Homo sapiens), sequence (P35869 whole entry, looked up): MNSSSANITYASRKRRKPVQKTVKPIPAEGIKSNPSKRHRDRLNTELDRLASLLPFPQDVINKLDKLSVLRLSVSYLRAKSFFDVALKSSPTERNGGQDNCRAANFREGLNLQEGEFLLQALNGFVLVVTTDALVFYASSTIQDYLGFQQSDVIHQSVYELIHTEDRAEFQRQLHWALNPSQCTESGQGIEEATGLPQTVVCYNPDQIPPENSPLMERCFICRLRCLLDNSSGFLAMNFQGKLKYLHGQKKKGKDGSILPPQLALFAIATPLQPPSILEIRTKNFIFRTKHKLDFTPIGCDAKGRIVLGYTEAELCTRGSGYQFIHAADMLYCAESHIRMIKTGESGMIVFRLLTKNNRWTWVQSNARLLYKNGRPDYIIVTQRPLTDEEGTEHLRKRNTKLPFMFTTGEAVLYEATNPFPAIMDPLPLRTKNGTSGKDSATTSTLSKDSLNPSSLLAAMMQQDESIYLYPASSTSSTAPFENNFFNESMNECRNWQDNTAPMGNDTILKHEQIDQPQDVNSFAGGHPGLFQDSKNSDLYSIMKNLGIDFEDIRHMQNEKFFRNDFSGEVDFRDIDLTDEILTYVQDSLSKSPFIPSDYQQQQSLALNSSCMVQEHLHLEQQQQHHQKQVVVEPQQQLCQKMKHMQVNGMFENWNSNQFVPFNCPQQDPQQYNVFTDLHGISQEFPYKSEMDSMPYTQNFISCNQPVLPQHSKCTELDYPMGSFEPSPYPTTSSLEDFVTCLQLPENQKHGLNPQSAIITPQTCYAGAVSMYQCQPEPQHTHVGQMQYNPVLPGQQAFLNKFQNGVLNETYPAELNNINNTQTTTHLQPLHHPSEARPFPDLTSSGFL
Peroxisome proliferator-activated receptor gamma (Homo sapiens), sequence (P37231 whole entry, looked up): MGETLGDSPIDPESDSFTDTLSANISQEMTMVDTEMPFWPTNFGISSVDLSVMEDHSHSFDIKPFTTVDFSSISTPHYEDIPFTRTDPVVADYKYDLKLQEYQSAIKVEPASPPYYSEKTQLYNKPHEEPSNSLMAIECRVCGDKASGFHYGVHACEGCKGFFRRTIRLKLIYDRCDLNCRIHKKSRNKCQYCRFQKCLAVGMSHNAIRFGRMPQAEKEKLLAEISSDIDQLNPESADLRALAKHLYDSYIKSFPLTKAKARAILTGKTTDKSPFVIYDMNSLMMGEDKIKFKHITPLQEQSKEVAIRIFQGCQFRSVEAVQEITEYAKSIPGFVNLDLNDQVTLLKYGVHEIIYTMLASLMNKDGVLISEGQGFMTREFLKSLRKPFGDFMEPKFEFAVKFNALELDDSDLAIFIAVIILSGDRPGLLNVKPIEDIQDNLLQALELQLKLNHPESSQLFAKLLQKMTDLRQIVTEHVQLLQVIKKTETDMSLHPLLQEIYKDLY
Aromatase (Homo sapiens), sequence (P11511 whole entry, looked up): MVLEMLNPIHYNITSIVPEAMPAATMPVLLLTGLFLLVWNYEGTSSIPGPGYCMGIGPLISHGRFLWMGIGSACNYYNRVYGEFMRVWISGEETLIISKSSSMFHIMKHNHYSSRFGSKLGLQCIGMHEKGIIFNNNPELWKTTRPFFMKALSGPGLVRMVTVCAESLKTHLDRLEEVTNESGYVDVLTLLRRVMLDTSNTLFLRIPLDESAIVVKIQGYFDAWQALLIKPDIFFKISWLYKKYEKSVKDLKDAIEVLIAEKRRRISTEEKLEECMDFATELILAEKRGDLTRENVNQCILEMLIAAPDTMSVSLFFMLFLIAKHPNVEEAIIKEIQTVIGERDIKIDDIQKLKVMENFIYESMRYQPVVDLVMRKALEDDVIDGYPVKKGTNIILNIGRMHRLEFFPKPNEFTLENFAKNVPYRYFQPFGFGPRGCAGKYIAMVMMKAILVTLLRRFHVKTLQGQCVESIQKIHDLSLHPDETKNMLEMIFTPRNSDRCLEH

For the compound `C1=Cc2ccccc2C1`, the Potency entry in [1], in test [2], in [3], in [4], in test [6] and in test [7] was “inactive” each time. In addition, the Potency result in test [8], in test [9], in [10], in [12], in test [13] and in test [14] was “inactive” throughout. Moreover, the Potency entry in [15], in test [16], in [17] and in [18] was “inactive” throughout. Besides, the call in [5] and in [19] was inactive. Moreover, the Potency in test [11] is 27.3 µM (active).

Turning to `CCCCCCCCCC=O`, the Potency entry in test [1], in [2], in test [3], in test [6], in [7] and in test [8] was “inactive” in each case. Moreover, the Potency entry in test [9], in test [10], in [12], in test [15], in test [17] and in test [18] was “inactive” throughout. Further, the compound was called inactive in test [5] and in test [19].

Take `Cn1c(N)nc2nc[nH]c2c1=O`: the Potency entry in test [1], in test [2], in test [3], in [8], in test [9] and in [10] was “inactive” in each case. Besides, the Potency entry in [11], in test [12], in test [13], in test [14], in test [15] and in test [16] was “inactive” throughout. Further, the Potency result in [17] was “inactive”. In addition, in [5], the call was inactive.

With `COC(=O)CSc1cc(N=c2sc(=O)n3n2CCCC3)c(F)cc1Cl`, the Potency result in test [1], in [2], in [3], in [8], in test [9] and in test [10] was “inactive” throughout. Also, the Potency result in [11], in test [12], in test [13], in test [17] and in test [18] was “inactive” each time. In addition, the outcome in [5] and in test [19] was inactive.

As for `CC(=O)[C@@]1(O)CC[C@H]2[C@@H]3C[C@H](C)C4=CC(=O)CC[C@]4(C)[C@H]3CC[C@@]21C`, the Potency result in [1], in test [3], in [6], in [8], in test [9] and in [10] was “inactive” each time. Also, the Potency result in test [11], in test [12], in [13], in test [17] and in [18] was “inactive” each time. Also, the Potency in [2] is 11.9 µM (active). In addition, the compound was called inactive in test [5] and in test [19].

As for `N#Cc1c(F)cccc1F`, the Potency entry in test [1], in [2], in [3], in [8], in test [9] and in test [10] was “inactive” in each case. The Potency result in test [11], in [12], in test [13], in test [15], in test [16] and in [17] was “inactive” in each case. Besides, in [18], the Potency entry is “inactive”. For the same compound, the outcome in [5] and in test [19] was inactive.

For the compound `Cn1c(NCCN(CCO)CCCc2ccc([N+](=O)[O-])cc2)cc(=O)n(C)c1=O`, the Potency result in test [1], in test [2], in [3], in test [8], in test [9] and in [10] was “inactive” throughout. The Potency entry in test [11], in [12], in test [13], in test [16], in [17] and in test [18] was “inactive” throughout. The result in [5] was inactive.

On to `O=C(c1ccccc1)c1ccc2n1CCC2C(=O)O` (stereo unspecified), for which the Potency entry in test [1], in test [2], in test [3], in test [8], in [9] and in [10] was “inactive” each time. Also, the Potency entry in test [11], in test [12], in test [14], in [16], in test [17] and in test [18] was “inactive” in each case. For the same compound, the result in test [5] and in test [19] was inactive.

As for `CC(C)c1ccccc1C(C)C`, the results for the Potency in test [1] and in test [2] were 54.5 µM (active) and 61.2 µM (active), respectively. Further, the Potency result in test [3], in test [8], in [9], in test [10], in test [11] and in test [12] was “inactive” throughout. Besides, the Potency entry in test [13], in test [14], in [15], in test [16], in test [17] and in test [18] was “inactive” throughout. Also, the result in [5] was inactive.
